D1 agonist: Allosteric Agonists of the Human D1 Dopamine Receptor: qHTS | HEK293 T-REx D1 cells, calcium flux, agonist mode | 360,000 tested, 1% active | D(1A) dopamine receptor (Homo sapiens), P21728 | AID 504660, 2011 | activation, % at 2 µM
Target sequence (P21728 whole entry, looked up): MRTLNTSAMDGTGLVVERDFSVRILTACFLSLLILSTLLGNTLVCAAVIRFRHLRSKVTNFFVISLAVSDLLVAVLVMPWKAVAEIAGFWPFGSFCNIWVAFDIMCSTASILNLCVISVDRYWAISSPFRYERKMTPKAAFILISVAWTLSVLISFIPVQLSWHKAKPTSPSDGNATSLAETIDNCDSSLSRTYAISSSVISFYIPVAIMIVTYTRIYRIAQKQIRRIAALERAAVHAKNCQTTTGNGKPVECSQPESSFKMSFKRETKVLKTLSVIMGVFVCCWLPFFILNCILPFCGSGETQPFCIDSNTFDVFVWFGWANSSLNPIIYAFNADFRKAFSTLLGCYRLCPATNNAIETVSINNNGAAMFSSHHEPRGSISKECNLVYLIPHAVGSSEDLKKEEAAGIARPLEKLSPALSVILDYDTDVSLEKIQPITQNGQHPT
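Inducible HEK293 T-REx D1 cells, force-coupled to calcium signalling, were plated at 4000 cells/well with tetracycline and held overnight at 30 C. After no-wash calcium dye loading, compound-evoked calcium rise over 180 s flagged agonists.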
D1 potentiator: Potentiators of Human D1 Dopamine Receptor: qHTS; D(1A) dopamine receptor (Homo sapiens), P21728; HEK293 TREx D1 cells, calcium flux, dopamine EC20 potentiation; potentiation, % at 10 µM; 360,000 tested, 0.036% active; AID 504651, 2011; in the data active = potentiation above about 30%
GRP78 ERSR act: qHTS for Inducers of the Endoplasmic Reticulum Stress Response (ERSR) in Human Glioma: qHTS; 420,000 tested, 0.02% active; U87-MG GRP78 promoter luciferase reporter, 16 h; Potency, µM, actives largely listed as activators; AID 602332, 2012; active = well fitted activation curve with a large enough effect; also: series mostly up to about 76 µM; nearly all actives have a fitted effect of over 35% in size
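Stably transfected U87-MG human glioma cells carrying a GRP78-based luminescent sensor were seeded at 1000 cells/well, pin-dosed with compounds and incubated 16 h. Luciferase reagent was then added, and end-point luminescence was read after 10 min at room temperature.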
TRHR enhancer: qHTS for Small Molecule Agonists and Allosteric Enhancers of Human TRH Receptor: Primary Screen for Enhancers | TRHR cells, fluo-8 calcium fluorescence, EC20 TRH enhancement | enhancement, % at 2 µM | 360,000 tested, 0.66% active | Thyrotropin-releasing hormone receptor (Homo sapiens), P34981; in the data active = enhancement above about 30%
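Enhancer read-out: after compound pinning and an initial kinetic agonist-mode read, an EC20 of TRH (10 nM final) was injected and fluo-8 calcium signal (Ex 480/Em 530) followed at 1 s/cycle for 100 cycles in TRHR-expressing cells.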
D1 antagonist: Antagonist of Human D 1 Dopamine Receptor: qHTS; activity change, negative = inhibition, % at 10 µM; AID 504652, 2011; HEK293 TREx D1 cells, calcium flux, dopamine EC80; active compounds read low; 360,000 tested, 3.2% active; in the data active = activity change below about -30%
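Allosteric or orthosteric antagonism assessed as attenuation of the calcium response to EC80 dopamine, added 180 s after compound, in induced HEK293 Trex D1 cells loaded with no-wash calcium dye.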
TRHR ag: qHTS for Small Molecule Agonists and Allosteric Enhancers of Human TRH Receptor: Primary Screen for Agonists; 360,000 tested, 0.18% active; activation, % at 2 µM; Thyrotropin-releasing hormone receptor (Homo sapiens), P34981; TRHR cells, calcium flux fluo-8, FDSS agonist mode; AID 493084, 2011
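In this calcium-flux screen, cells bearing human TRHR are dye-loaded with fluo-8, baselined for 10 cycles, then exposed to library compounds; positive kinetic calcium responses during the agonist phase mark hits, with TRH as control.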
Of the large screens only hits and unclear results are named; the others gave an inactive call; ! = a repeat was not active. Compounds with a hit are over-represented: about 4% of the library has one in this group of screens. Rule as the data show it, unless noted: active = activation above about 30%; inactive = the rest.

Cc1c(Cl)cccc1-c1ccc(/C=C(\C#N)c2nc3ccccc3[nH]2)o1	D1 agonist 58
COc1ccc(NS(=O)(=O)c2ccc(NC(=O)C3CCCO3)cc2)cc1 (stereo not given)	none
Cc1ccc(F)cc1NCC(=O)Nc1ccc(Br)cc1	none
CCOP(=O)(O)c1ccccc1OCCCCCOc1ccccc1P(=O)(O)OCC	none
COc1ccc(C(=O)Nc2nc3ccc(S(=O)(=O)N4CCCC4)cc3s2)cc1	D1 antagonist -32
Cc1ccc(-n2c(=O)[nH]c3cc(C(=O)NCc4ccccc4)ccc3c2=O)cc1	D1 antagonist -77
CSCCC(NC(=O)COc1ccccc1)C(=O)N1CCC(C(N)=O)CC1 (stereo not given)	D1 antagonist -31 (no result: D1 potentiator)
Cc1ccc(-c2c(C)c(-c3ccc(F)cc3)nc(N)c2C#N)o1	D1 antagonist -31
CCN(CC)c1ccc(/C=C(/C#N)C(=O)NC(C)C)o1	D1 agonist 57
COc1cccc(CNC(=O)c2ccncc2)c1	TRHR enhancer 32
Nc1nc(-c2ccc(Oc3ccccc3)cc2)cs1	none
CCC(CC)NC(=O)C1CCN(c2ccc(S(=O)(=O)N3CCOCC3)cc2[N+](=O)[O-])CC1	none
O=C(CSc1n[nH]c(-c2ccccc2Cl)n1)N1CCN(c2ccc(F)cc2)CC1	none
COc1ccc(/C=C/C(=O)C2CC2)cc1Cn1nc(C)c([N+](=O)[O-])c1C	TRHR enhancer 38
O=C(CNC(=O)c1ccc(Br)o1)NCC(=O)OCc1ccccc1	TRHR enhancer 30.4
O=C1CN(C(=O)COc2ccc(Br)cc2F)c2ccccc2N1	D1 antagonist -34
Fc1ccccc1OCCCCN1CCCCC1	none
O=[N+]([O-])c1ccc(O)c(Nc2c([N+](=O)[O-])ccc3nonc23)c1	D1 antagonist -49
CNS(=O)(=O)c1cnccc1N1CCN(c2cccc(Cl)c2)CC1	D1 antagonist -31
COc1ccc(NC(=O)CN(C)S(=O)(=O)c2ccc3c(c2)CCCN3C(C)=O)cc1	D1 antagonist -42!
c1cncc(-c2nn[nH]n2)c1	TRHR enhancer 40
CCOC(=O)N1CCC(NC(=O)C2CCCN(Cc3nc(-c4ccc(CC)cc4)oc3C)C2)CC1 (stereo not given)	D1 agonist 37, D1 antagonist -34
CCn1nc(-c2ccccc2)c(-c2ccccc2)c(C(=O)Nc2ccccc2C(N)=O)c1=O	D1 antagonist -42
CC1=CC=CC2=NC(=O)CC(C)(C(=O)N(CC(=O)NC3CCCC3)c3ccc(F)cc3)N12 (stereo not given)	D1 antagonist -34
CCC(C)c1ccc(NC(=O)COC(=O)CCNC(=O)c2ccco2)cc1 (stereo not given)	none
CCCN1C(=O)c2ccccc2NC1c1ccc(OC)c(COc2cccc(C)c2C)c1 (stereo not given)	none (no result: D1 agonist, D1 potentiator, TRHR enhancer, D1 antagonist, TRHR ag)
O=C(O)CSc1cccc[n+]1[O-]	none
O=C(NCc1cccnc1)C1CC(c2ccc(F)cc2)=NO1 (stereo not given)	D1 antagonist -31
CCCCN(C)C(=O)c1cn(CC)c2ccc(S(=O)(=O)N(C)C)cc2c1=O	D1 antagonist -30.7 (no result: D1 potentiator)
O=C(Cc1ccccc1)Nc1ccccc1C(=O)N1CCCCC1	none
CN1CCN(c2ncc3nc(-c4cccc(C#N)c4)c(=O)n(CCc4ccccc4)c3n2)CC1	none (no result: D1 agonist, D1 potentiator, TRHR enhancer, D1 antagonist, TRHR ag)
O=C(N/N=C/C1=C(N2CCOCC2)C(=C\c2ccccc2)/CC1)Nc1ccccc1	none
O=C(CNc1cc(S(=O)(=O)N2CCOCC2)ccc1N1CCCC1)NCc1ccco1	none
CC(C)(C)c1ccc(OCC(=O)N2CCCCCC2)c(Br)c1	D1 antagonist -35.0
Cc1ccccc1-n1nnnc1SCc1csc(-c2ccccc2)n1	D1 antagonist -35
O=C1CCCc2ccccc2N1Cc1ccc(F)cc1	none
FC(F)(F)c1cccc(NC(=S)NC2CCCC2)c1	D1 antagonist -36
N#CCSc1nnc2sc3ccccc3n12	none
O=C(COC(=O)Cc1c[nH]c2ccccc12)Nc1cccc(Br)c1	none (no result: D1 agonist, D1 potentiator, TRHR enhancer, D1 antagonist, TRHR ag)
COc1ccc(-c2nc(SCC(=O)NCCCc3ccccc3)n[nH]2)cc1	none
O=C(CS(=O)(=O)c1cccc2nsnc12)NCc1ccccc1Cl	none
COC(=O)C1=C(C)NC(C)=C(C(=O)O[C@H]2CCN(Cc3ccccc3)C2)C1c1cccc([N+](=O)[O-])c1 (stereo not given in full)	none (no result: D1 agonist, D1 potentiator, TRHR enhancer, D1 antagonist, TRHR ag)
COc1ccc(OCc2cc(C(=O)NC(C)Cc3cnccn3)no2)c(Cl)c1 (stereo not given)	none
Cc1ccc(S(=O)(=O)NCCCC(=O)O)cc1	D1 antagonist -32
CN(C(=O)CSc1nc2ccccc2n1CC(=O)NCc1ccc(F)cc1)c1ccc(F)cc1	D1 antagonist -32
CC(=O)Nc1ccc(/C=C(\C#N)C(=O)NCc2ccccc2)cc1	none
COc1cccc(N2CC(C(=O)Nc3ccc(F)cc3)CC2=O)c1 (stereo not given)	none
O=C(CNS(=O)(=O)c1ccccc1)NCC(=O)OCc1ccc(Br)cc1	none
O=c1c2nccnc2[nH]c(=S)n1Cc1ccccc1	none
Cc1cc(C)nc(Nc2nc3ccccc3o2)n1	D1 antagonist -31
Cc1ccc(C=Nc2cccnc2N)cc1	D1 agonist 90
Cc1c(C(=O)N2CCCCCC2)sc2ncnc(NCC3CCCO3)c12 (stereo not given)	none (no result: D1 agonist, D1 potentiator, TRHR enhancer, D1 antagonist, TRHR ag)
COc1ccc(/C=C(\NC(=O)c2ccccc2)C(=O)NCCN2CCOCC2)cc1	none

Compound activity deposited in PubChem BioAssay by National Center for Advancing Translational Sciences (NCATS).
